This note sets out measurements from PMC7862700, “An all-to-all approach to the identification of sequence-specific readers for epigenetic DNA modifications on cytosine”.

Common to all, as to assay: DAPPL (digital affinity profiling via proximity ligation, sequencing); 10 mM Tris-HCl pH 7.5, 50 mM NaCl, 1 mM DTT, 4% glycerol, room temperature, 30 min; GST-TFs on glutathione beads, 16-mer random dsDNA library, 0.1% formaldehyde crosslink after washing; high values mean tight binding
Common to all, as to details: protein: recombinant; tags: N-terminal GST; dsDNA, one strand shown

Assay [1] concerns the target T1, FLI1 (Homo sapiens, UniProt Q01543 1-452).
T1 sequence: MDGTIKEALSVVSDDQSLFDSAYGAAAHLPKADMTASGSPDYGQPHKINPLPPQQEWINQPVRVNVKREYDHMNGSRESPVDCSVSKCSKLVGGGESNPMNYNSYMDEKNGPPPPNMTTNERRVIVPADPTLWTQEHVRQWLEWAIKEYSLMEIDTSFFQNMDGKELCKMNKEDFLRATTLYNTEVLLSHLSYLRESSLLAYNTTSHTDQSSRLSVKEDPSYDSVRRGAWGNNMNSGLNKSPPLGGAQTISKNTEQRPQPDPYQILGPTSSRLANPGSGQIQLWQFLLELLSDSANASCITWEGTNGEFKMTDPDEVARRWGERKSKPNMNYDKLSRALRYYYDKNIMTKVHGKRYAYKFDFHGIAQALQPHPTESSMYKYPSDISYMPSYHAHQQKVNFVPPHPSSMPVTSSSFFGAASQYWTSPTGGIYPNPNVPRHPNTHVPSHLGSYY
Summed up: (§1)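 After expression in yeast as GST fusions, human transcription factors were bound to glutathione beads, DNA-barcoded and mixed with a tag-only sample. The pools were incubated with 200 nmole of a 16-mer random double-stranded DNA library in Tris/NaCl/DTT/glycerol buffer (30 min, room temperature), washed and crosslinked with 0.1% formaldehyde. Proximity ligation with BsaI/T4 ligase ran for 1 h at 37 °C, before PCR amplification and sequencing on an Illumina NextSeq500. Binding signal is a hexamer's read frequency for a factor divided by its frequency for the tag-only sample.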

Assay [2] concerns the target T2, ELK1 (Homo sapiens, UniProt P19419 1-428).
T2 sequence: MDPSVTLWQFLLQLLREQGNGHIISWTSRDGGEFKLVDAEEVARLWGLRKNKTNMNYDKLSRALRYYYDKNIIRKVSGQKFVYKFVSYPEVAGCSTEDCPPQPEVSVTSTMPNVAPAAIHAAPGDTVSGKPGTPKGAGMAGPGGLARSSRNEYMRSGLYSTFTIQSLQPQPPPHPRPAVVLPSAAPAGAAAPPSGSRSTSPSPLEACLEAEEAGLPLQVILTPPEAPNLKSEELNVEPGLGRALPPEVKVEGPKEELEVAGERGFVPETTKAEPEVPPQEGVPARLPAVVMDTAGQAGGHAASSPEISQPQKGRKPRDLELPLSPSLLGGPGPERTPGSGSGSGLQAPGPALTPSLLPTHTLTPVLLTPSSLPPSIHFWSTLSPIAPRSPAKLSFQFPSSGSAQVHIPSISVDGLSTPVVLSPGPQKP
The method in brief:
as §1

Assay [3] has as its target T3, GABPA (Homo sapiens, UniProt Q06546 1-454).
T3 sequence: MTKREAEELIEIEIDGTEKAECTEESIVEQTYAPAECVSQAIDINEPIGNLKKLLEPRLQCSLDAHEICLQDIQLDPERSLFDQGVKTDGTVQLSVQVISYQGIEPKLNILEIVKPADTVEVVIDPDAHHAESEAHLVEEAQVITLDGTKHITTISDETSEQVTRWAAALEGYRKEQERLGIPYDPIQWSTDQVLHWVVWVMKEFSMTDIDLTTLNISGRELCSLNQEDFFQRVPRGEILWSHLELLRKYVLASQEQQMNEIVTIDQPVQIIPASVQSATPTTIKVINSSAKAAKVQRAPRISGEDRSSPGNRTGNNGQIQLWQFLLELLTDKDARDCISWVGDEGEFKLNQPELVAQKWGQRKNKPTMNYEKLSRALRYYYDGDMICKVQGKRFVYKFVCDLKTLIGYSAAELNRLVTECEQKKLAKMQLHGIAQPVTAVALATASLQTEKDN
The method in brief:
as §1

In assay [4] the target is T4, ERG (Homo sapiens, UniProt P11308 1-479).
T4 sequence: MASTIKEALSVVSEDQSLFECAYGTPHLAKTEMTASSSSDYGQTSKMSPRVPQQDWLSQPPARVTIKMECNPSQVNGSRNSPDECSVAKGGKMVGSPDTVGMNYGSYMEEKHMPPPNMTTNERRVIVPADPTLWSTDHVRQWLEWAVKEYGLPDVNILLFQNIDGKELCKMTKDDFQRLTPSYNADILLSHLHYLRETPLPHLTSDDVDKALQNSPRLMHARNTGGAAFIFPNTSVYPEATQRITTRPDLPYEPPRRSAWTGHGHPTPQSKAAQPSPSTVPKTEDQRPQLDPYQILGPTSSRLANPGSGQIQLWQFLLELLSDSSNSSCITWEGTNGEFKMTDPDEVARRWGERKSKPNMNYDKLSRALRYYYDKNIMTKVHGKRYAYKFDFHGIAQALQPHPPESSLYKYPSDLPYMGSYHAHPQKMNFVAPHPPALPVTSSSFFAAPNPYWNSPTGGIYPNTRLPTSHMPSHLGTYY
Summed up: as §1

For assay [5], the target named is T5, EHF (Homo sapiens, UniProt Q9NZC4 1-300).
T5 sequence: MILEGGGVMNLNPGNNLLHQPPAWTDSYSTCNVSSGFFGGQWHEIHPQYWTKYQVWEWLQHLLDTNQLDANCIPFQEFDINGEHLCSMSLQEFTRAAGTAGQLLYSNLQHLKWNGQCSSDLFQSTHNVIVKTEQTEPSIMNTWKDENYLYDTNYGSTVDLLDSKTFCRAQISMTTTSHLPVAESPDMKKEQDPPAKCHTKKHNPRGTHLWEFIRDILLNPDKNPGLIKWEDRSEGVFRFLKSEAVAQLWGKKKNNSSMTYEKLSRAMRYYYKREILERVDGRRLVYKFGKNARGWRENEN
The method in brief:
as §1

Assay [6] has as its target SPI1 (Homo sapiens, UniProt P17947 1-270). Summed up: as §1
Assay [7] deals with SPIB (Homo sapiens, UniProt Q01892 1-262). Summed up:
as §1

In assay [8] the target is T6, FEV (Homo sapiens, UniProt Q99581 1-238).
T6 sequence: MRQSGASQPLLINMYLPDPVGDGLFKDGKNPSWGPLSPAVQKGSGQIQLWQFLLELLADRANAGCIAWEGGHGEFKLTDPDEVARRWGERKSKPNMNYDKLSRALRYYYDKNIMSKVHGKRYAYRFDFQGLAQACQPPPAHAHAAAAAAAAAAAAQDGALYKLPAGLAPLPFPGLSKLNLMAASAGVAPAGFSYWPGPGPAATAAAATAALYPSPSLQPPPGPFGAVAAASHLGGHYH
Summed up: as §1

For assay [9], the target named is ETV5 (Homo sapiens, UniProt P41161 1-510). The method in brief: as §1
ETV5, sequence (P41161 whole entry): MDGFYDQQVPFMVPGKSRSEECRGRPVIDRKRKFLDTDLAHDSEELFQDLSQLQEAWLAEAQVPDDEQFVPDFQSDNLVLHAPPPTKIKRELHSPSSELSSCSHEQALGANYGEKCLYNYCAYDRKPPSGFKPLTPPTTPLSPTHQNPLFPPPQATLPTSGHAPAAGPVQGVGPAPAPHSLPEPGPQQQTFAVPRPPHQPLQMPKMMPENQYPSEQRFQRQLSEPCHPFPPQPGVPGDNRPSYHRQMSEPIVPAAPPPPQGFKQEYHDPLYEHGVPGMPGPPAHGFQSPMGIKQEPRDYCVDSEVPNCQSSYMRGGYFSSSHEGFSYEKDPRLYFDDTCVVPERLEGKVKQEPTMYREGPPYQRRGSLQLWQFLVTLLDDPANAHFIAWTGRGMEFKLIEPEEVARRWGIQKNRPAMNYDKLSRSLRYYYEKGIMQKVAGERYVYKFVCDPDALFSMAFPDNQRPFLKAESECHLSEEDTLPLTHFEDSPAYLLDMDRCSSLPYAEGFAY
Assay [10] has as its target T7, SPIC (Homo sapiens, UniProt Q8N5J4 1-248).
T7 sequence: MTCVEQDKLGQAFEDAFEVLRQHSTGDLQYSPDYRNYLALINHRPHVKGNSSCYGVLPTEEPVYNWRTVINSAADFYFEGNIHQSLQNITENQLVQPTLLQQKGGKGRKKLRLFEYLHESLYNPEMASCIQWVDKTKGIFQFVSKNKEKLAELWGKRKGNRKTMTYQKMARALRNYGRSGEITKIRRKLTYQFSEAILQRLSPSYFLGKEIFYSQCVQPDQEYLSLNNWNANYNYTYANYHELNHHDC
The method in brief: as §1

In assay [11] the target is ELF4 (Homo sapiens, UniProt Q99607 1-663). The method in brief:
as §1

The target of assay [12] is ETV1 (Homo sapiens, UniProt P50549 1-477). Summed up: as §1
ETV1, sequence (P50549 whole entry): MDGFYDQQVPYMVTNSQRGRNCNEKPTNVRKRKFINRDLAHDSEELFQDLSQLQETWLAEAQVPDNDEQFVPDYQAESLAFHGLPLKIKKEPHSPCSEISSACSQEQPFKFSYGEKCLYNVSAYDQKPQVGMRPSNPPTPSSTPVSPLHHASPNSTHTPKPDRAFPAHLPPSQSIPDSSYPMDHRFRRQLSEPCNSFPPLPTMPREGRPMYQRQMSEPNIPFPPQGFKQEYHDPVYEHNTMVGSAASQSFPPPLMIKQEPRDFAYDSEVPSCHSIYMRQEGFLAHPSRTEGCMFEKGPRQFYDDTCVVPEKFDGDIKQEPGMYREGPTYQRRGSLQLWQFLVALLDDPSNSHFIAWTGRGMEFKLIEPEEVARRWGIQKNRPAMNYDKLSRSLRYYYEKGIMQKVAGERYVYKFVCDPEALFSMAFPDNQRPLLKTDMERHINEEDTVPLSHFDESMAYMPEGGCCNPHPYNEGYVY
Assay [13] has as its target T8, ERF (Homo sapiens, UniProt P50548 1-548).
T8 sequence: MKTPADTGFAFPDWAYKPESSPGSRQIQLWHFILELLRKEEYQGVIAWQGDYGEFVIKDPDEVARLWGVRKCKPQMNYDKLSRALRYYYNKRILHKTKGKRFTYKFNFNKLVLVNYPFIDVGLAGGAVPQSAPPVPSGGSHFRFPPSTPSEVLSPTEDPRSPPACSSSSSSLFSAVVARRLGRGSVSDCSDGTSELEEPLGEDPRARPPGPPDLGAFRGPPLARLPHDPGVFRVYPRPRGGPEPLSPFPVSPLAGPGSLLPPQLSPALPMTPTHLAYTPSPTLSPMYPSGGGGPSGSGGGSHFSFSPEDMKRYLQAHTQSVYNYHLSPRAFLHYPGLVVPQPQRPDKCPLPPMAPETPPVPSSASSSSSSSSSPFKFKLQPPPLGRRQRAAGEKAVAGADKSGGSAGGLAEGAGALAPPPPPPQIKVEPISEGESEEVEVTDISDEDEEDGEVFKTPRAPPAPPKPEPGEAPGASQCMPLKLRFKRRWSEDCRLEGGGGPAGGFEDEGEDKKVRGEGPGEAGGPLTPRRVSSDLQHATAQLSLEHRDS
The method in brief: as §1

For assay [14], the target named is T9, ETV3L (Homo sapiens, UniProt Q6ZN32 1-361).
T9 sequence: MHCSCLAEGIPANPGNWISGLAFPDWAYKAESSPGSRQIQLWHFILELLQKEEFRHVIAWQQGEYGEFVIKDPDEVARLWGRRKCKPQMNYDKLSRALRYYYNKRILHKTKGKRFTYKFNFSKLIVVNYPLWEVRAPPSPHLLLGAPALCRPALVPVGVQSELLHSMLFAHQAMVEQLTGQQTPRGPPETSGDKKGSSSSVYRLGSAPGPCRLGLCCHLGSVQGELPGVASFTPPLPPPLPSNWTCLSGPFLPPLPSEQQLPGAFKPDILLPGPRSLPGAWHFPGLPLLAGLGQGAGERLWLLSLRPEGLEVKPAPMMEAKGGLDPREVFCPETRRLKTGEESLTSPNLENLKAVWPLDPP
The method in brief: as §1

Assay [15] has as its target T10, ETS2 (Homo sapiens, UniProt P15036 1-469).
T10 sequence: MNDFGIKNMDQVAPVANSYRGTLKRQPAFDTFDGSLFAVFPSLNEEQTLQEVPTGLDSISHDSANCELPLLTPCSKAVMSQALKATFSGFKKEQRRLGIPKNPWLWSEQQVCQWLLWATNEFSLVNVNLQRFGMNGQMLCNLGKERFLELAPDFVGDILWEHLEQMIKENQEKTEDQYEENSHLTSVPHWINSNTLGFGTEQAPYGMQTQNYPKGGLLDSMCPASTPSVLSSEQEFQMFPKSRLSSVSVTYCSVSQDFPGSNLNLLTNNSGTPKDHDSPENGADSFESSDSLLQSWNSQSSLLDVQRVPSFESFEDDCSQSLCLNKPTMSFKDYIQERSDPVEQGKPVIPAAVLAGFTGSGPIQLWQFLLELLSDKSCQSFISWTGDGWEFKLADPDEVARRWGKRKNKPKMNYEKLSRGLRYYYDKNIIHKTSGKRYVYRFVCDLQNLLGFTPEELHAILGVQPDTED
The method in brief:
as §1

Assay [16] concerns the target T11, ELF5 (Homo sapiens, UniProt Q9UKW6-2 1-255).
T11 sequence: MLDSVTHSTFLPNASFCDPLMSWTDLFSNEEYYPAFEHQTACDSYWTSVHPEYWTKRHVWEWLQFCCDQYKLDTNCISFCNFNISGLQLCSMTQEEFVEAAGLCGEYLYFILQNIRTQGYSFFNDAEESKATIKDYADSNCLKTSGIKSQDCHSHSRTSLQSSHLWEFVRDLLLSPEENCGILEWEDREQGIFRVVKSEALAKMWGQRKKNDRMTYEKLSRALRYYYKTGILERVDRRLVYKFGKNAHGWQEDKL
Summed up:
as §1

The target of assay [17] is T12, ETV3 (Homo sapiens, UniProt P41162-2 1-143).
T12 sequence: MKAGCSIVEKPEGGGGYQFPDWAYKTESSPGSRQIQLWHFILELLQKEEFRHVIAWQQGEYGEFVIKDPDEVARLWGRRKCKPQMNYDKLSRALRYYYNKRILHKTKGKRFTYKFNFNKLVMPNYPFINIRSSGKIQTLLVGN
The method in brief:
as §1

ELF4, sequence (Q99607 whole entry): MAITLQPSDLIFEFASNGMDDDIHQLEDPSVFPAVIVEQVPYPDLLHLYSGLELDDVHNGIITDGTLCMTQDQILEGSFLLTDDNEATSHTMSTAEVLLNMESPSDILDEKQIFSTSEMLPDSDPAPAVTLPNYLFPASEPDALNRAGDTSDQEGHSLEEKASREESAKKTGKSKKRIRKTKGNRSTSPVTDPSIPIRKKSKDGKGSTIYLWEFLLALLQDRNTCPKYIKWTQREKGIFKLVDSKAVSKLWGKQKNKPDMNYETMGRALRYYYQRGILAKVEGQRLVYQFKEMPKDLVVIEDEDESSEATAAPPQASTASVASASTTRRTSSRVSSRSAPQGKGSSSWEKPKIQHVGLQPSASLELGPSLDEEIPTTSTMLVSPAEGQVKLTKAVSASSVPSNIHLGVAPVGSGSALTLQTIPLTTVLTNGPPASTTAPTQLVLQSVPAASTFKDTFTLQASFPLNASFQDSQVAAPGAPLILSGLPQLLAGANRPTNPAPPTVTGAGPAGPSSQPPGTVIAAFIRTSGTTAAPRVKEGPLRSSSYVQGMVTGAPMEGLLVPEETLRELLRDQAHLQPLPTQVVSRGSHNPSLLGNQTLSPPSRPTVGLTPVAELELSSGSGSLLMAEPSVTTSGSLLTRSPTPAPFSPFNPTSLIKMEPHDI
SPIB, sequence (Q01892 whole entry): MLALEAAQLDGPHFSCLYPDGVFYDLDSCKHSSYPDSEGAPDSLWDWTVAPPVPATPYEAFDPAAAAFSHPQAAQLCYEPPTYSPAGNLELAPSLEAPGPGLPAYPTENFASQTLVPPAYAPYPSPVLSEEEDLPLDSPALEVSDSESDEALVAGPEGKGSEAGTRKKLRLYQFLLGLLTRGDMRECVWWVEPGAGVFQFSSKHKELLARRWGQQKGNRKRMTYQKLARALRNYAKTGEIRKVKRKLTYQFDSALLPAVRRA

As to TGGTGC, the binding signal in [1] is 1.12 fold enrichment (6-mer frequency, TF over GST control); in assay [2] it was 1.14 fold enrichment (6-mer frequency, TF over GST control); in assay [3], 1.1 fold enrichment (6-mer frequency, TF over GST control); in [4], 1.16 fold enrichment (6-mer frequency, TF over GST control); in [5] it was 1.15 fold enrichment (6-mer frequency, TF over GST control); in assay [6], 1.12 fold enrichment (6-mer frequency, TF over GST control). For the same sequence, the binding signal in assay [7] was 1.06 fold enrichment (6-mer frequency, TF over GST control); in assay [8], 1 fold enrichment (6-mer frequency, TF over GST control); in assay [9], 1.1 fold enrichment (6-mer frequency, TF over GST control); in assay [10], 1.14 fold enrichment (6-mer frequency, TF over GST control); in [11], 1.07 fold enrichment (6-mer frequency, TF over GST control); in assay [12], 1.06 fold enrichment (6-mer frequency, TF over GST control). The binding signal in assay [13] was 1.11 fold enrichment (6-mer frequency, TF over GST control); in assay [14] it was 1.05 fold enrichment (6-mer frequency, TF over GST control); in assay [15], 1.01 fold enrichment (6-mer frequency, TF over GST control); in assay [16] it was 1.02 fold enrichment (6-mer frequency, TF over GST control); in assay [17], 1.17 fold enrichment (6-mer frequency, TF over GST control).
